Assay results from PubChem BioAssay AID1159580 (chemical genetic matrix, 2015).
Out of some 5,500 compounds screened, about 2,000 (36%) were called active. Another 18% or so got no clear call; they are omitted. Rule as the data show it: active = normalized growth mostly below about 0.91 (no sharp cut-off); inconclusive = no clear call, values can overlap the other calls; inactive = mostly above about 0.92. This is one part of the list.

Assay: chemical genetic growth profiling, strain panel (AID 1159580);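 also: tested at 20 µM; growth read once vehicle control cultures reached saturation at 30 °C; 1 = growth at the plate median or of vehicle wells; lower values mean less growth of the strain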
Conditions: S. cerevisiae deletion strains, growth OD

Measured: normalized growth

CCCN(CCC)CCc1ccc(O)c(O)c1
inactive: locus YAL040C, strain CLN3, stronger effect = lower value 1.03 | locus YCL061C, strain MRC1 (second series), stronger effect = lower value 1 | locus YDR363W, strain ESC2, stronger effect = lower value 1.04 | locus YER002W, strain NOP16, stronger effect = lower value 1.01 | locus YGR078C, strain PAC10, stronger effect = lower value 0.992 | locus YMR263W, strain SAP30, stronger effect = lower value 0.995 | locus YNL153C, strain GIM3, stronger effect = lower value 1 | locus YNL175C, strain NOP13, stronger effect = lower value 0.997 | locus YNL197C, strain WHI3, stronger effect = lower value 1 | locus YNL224C, strain SQS1, stronger effect = lower value 0.994 | locus YNL322C, strain KRE1, stronger effect = lower value 1.02 | locus YOR083W, strain WHI5 (second series), stronger effect = lower value 1.01 | locus YPL241C, strain CIN2, stronger effect = lower value 1
